# Most compounds without a hit are left out; they make up all but 22% or so of the library.
# Pf growth 96h: P. falciparum growth inhibition at 96 hours; 320,000 tested, 6.9% active; Potency, µM (highest dose often 28.7 µM), without a hit: at the top dose activity change, negative = inhibition, usual class: inhibitors; AID 504834; P. falciparum luciferase reporter growth, 96 h; further: potency means the concentration at half of the fitted maximal effect; on the % scale 0 is the no-effect control and ±100 the full control effect
#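 Readout is luminescence from an integrated firefly luciferase in P. falciparum. Red cells, 2% hematocrit and 0.05% parasitemia final, were cultured with compound through two parasite generations (96 hours) at 37 C, 5% CO2.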
# Pf growth 48h: inhibits P. falciparum growth in the first generation, 48 h; 310,000 tested, 5.9% active; Potency, µM (titrated, usually from 28.7 µM), for the others: at the top dose activity change, negative = inhibition, actives largely listed as inhibitors; P. falciparum luciferase growth in erythrocytes, 48 h; further: potency means the concentration at half of the fitted maximal effect; on the % scale 0 is the no-effect control and ±100 the full control effect
#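 Read-out is firefly luciferase luminescence from an integrated reporter in P. falciparum, so falling signal marks reduced parasite growth. Infected erythrocytes were at 2% hematocrit and 0.1% parasitemia (final) in Albumax-supplemented RPMI 1640.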
# Shiga inhibitor: Shiga toxin inhibition; 290,000 tested, 9.2% active; inhibition, % at 38.7 µM; Vero cells, Shiga toxin protein synthesis inhibition reporter; in the data active means inhibition mostly above about 28%, no sharp cut-off; inactive means mostly below about 43%; further: 0% is about no effect
# CHX counter: affects cycloheximide protein synthesis inhibition readout, counter-screen. 300,000 tested, 12% active. max response, %. AID 2314. cell reporter, cycloheximide protein synthesis inhibition counterscreen; in the data active means max response mostly above about 13%, no sharp cut-off; inactive means mostly below about 14%; further: read at 38.3 µM for the half of the compounds with a filed dose; 0% is about no effect
# LmPK inh: blocks Leishmania mexicana pyruvate kinase activity | Q27686 | purified LmPK, Kinase-Glo ATP luminescence, 1 h | Potency, µM (titrated, usually from 57.5 µM), for the others: at the top dose activity change, negative = inhibition, actives largely listed as inhibitors | 290,000 tested, 0.37% active; further: potency means the concentration at half of the fitted maximal effect; on the % scale 0 is the no-effect control and ±100 the full control effect
# Target sequence (Q27686 whole entry, looked up): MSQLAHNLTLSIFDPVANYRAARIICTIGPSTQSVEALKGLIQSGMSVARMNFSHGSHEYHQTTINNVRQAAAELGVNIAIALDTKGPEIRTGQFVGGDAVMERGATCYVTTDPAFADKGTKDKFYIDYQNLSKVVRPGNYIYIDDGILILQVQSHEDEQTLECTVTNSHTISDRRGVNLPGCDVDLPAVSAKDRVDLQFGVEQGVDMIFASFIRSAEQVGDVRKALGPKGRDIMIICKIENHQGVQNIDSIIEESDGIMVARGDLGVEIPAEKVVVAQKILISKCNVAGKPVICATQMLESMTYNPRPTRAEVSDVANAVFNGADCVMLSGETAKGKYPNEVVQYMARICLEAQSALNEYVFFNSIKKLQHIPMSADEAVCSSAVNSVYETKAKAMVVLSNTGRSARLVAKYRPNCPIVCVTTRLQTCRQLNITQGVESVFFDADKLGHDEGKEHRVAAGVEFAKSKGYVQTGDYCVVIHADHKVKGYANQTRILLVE
#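 ATP generated from ADP (0.1 mM) and PEP (0.5 mM) by 0.1 nM LmPK over 1 h at room temperature (pH 7.2 imidazole buffer) was detected by coupled luciferase luminescence. Values were normalized to uninhibited and no-enzyme wells.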
# * hit, by the source's call; ? = inconclusive; / = no result shown; + = active, no number; ! = repeats disagree; [ ] = another dose, or the depositor's remark. Unless noted, the call rests on the fitted dose curve; in most records, active means well fitted inhibition curve with a large enough effect; inconclusive means small, poorly fitted or top-dose-only effect, or another doubt; inactive means no such curve, though single readings can be large or run the other way.
SMILES,Pf growth 96h,Pf growth 48h,Shiga inhibitor,CHX counter,LmPK inh
Cc1ccsc1C(=O)C1CCCN(Cc2cnn(C)c2)C1 (stereo not drawn),?,-0.7%,0.7,-1.9,1.1%
Cc1cc(C(F)(F)F)nn1CC(=O)NCc1ccccc1,7.38µM*,/,-14.6,-6.7,13.0%
COC(=O)C1=C(c2c(C)noc2C)C[C@@H]2CC[C@H]1N2C(=O)NCCOc1ccccc1,32.4%,?,/,/,/
CCc1ccccc1NC(=O)CN(c1ccc(OC)cc1OC)S(=O)(=O)c1ccccc1,?,?,-7.5,-1.0,-2.0%
CC[C@]1(O)CC2CN(CCc3c([nH]c4ccccc34)[C@@](C(=O)OC)(c3cc4c(cc3OC)N(C)[C@H]3[C@@](O)(C(=O)OC)[C@H](OC(C)=O)[C@]5(CC)C=CCN6CC[C@]43[C@@H]65)C2)C1 (stereo partly drawn),0.849µM*,0.477µM*,/,/,/
CC(NC(=O)C1CCN(S(=O)(=O)c2cc([N+](=O)[O-])ccc2Cl)CC1)c1ccccc1 (stereo not drawn),-8.1%,-13.6%,-8.1,-2.1,1.4%
CC(=O)OCC(=O)c1c[nH]c2ccccc12,0.3%,18.0%,19.5,13.2,-2.8%
COc1ccc(N=CC=C2OC(C)(C)C(C)(C)O2)cc1OC,-27.2%,-21.7%,23.9,9.1,-0.9%
Cc1ccc(Nc2nc(COC(=O)COc3ccc(C=O)cc3)cs2)cc1,103.2%,106.7%,69.5*,25.0*,0.1%
CCCC(=O)Nc1sc(C)c(-c2ccc(C(C)CC)cc2)c1C#N (stereo not drawn),0.6%,6.0%,-5.7,-4.7,-0.7%
Cc1ccc(CNC(=O)c2ccc(OCC3CCCO3)cc2)cc1 (stereo not drawn),33.8%,-0.3%,16.4,15.2*,1.0%
Cc1cc(C)c(NC(=O)C2CCCN2CCO)c(C)c1 (stereo not drawn),/,6.8%,-1.8,-2.2,-0.6%
CC(C)C(NC(=O)C(NC(=O)C1OC2OC(C)(C)OC2C2OC(C)(C)OC12)C(C)C)C(=O)O (stereo not drawn),67.8%,3.2%,31.1*,15.0*,-2.1%
NS(=O)(=O)c1cc(C(=O)N2CCc3ccccc32)c(Cl)cc1Cl,/,0.0%,57.9,11.5,-6.0%
COC(=O)[C@H](CC(C)C)NC(=O)NC1CCCc2ccccc21 (stereo partly drawn),?,-13.2%,-6.7,0.5,5.7%
CC(C)N1C/C(=C/c2cccnc2)C(=O)/C(=C/c2cccnc2)C1,303.8%,13.1µM*,28.0,20.6*,1.3%
COc1ccc(C(=O)NC2CCSc3ccccc32)cc1 (stereo not drawn),28.0%,-3.3%,35.1*,18.6*,-7.4%
O=c1c2ccccc2nc(-c2cccs2)n1-c1ccc2ccccc2c1,?,-2.5%,+,28.8*,1.4%
Cc1nc(C)c(-c2ccc(SCC(=O)Nc3ccc(C)c(Cl)c3)nn2)s1,-29.7%,16.2%,-3.9,11.1,-0.7%
Cc1ccc(OCC(O)CN2C(=O)NC(C)(C)C2=O)cc1 (stereo not drawn),-9.1%,-13.7%,-1.5,-3.6,0.4%
COc1ccc(C(=O)N/N=C(\c2ccccc2)c2ccccn2)cc1,3.7µM*,2.62µM*,53.4*,16.0,0.9%
COC(=O)c1ccc(COC(=O)c2ccccn2)cc1,/,2.6%,85.6*,38.3*,-19.3%
Cc1cccn2c(=O)c3cc(C#N)c(=NC(=O)c4ccco4)n(Cc4ccco4)c3nc12,?,?,-1.5,-2.7,0.2%
COC(=O)c1cccc(CSc2nc(-c3ccccc3)c(C#N)c(=O)[nH]2)c1,6.6%,8.6%,-5.9,0.5,6.1%
Cc1ccc(C(=O)C2CN(C)CC2C(=O)c2ccc(C)cc2)cc1 (stereo not drawn),29.0%,-2.5%,38.8*,23.2*,0.9%
SMILES,Pf growth 96h,Pf growth 48h,Shiga inhibitor,CHX counter,LmPK inh
CC[n+]1c(SC)ccc2cc(OC)ccc21,-2.2%,0.738µM*,-9.0,-1.8,0.7%
COc1ccc(-c2cc(C(=O)NCC3CCCO3)c3ccccc3n2)c(OC)c1 (stereo not drawn),?,-53.4%,1.6,-3.4,-0.8%
O=C(Nc1cc(Cl)cc(Cl)c1)C(c1ccccc1)N1CCCCC1 (stereo not drawn),0.0%,0.0%,-11.9,1.6,2.0%
C=CCOc1ccccc1CNCc1ccc(F)cc1,2.33µM*,-12.8%,-7.7,4.9,-3.9%
Cc1ccc(-c2noc(C3CCCN(C(=O)c4ccc(Cl)cc4)C3)n2)o1 (stereo not drawn),9.7%,-7.7%,37.0,35.6*,0.2%
COC(=O)c1cccc(NC(=O)c2cc(OC)c(OC)c(OC)c2Br)c1,277.5%,5.8%,20.0,4.8,3.9%
O=C(Nc1cccc(C(F)(F)F)c1)NC1CCCCC1,/,/,15.4,16.1,6.0%
O=C(N/N=C(\c1ccccc1)c1ccccn1)c1ccccc1Cl,2.62µM*,2.33µM*,-3.6,0.8,-9.3%

# Bioassay records: PubChem, National Center for Advancing Translational Sciences (NCATS)
